PMC12670160, “A drug-repurposing screen of FDA- and EMA-approved drugs identifies two NF-κB inhibitors active against eumycetoma” (Journal of Antimicrobial Chemotherapy, 2025)
Where a name gives a salt, the structure may show the parent alone. Read-outs that look alike come from different tables or passages of the source. The whole screen tested about 5,300 compounds, of which about 130 (2.5%) showed an effect of 50% or more. This is one part of a sample in which strong results are shown more often than they occur.

System: M. mycetomatis strain mm55
Details: primary screen, metabolic activity vs growth control, 96 h, 2 µM, inhibitor
[1] = Madurella mycetomatis metabolic activity at 2µM (%)

Row | Compound | % viability [%] | % viability [1] [%]
1 | Oc1ccc([C@H]2COc3cc(O)ccc3C2)cc1 [ONC0004406, equol] | 119.9 | 
2 | CCCCOc1ccc(C(=O)Nc2ccc(F)cc2F)cc1 [ONC0005047, vu 0357121 vu 0357121 vu 0357121] | 78.07 | 
3 | COC(=O)[C@H](CCCNC(=N)N)NS(=O)(=O)c1ccc(C)cc1 [ONC0004976, tame] | 63.05 | 
4 | CN(C)C/C=C/C(=O)Nc1ccc(C(=O)Nc2cccc(Nc3ncc(Cl)c(-c4c[nH]c5ccccc45)n3)c2)cc1 [ONC0002074, thz1] | 55.81 | 
5 | CC1(C)[C@@H]2C[C@H]1[C@@](C)(O)[C@@H](O)C2 [ONC0005321, pinanediol] | 118.6 | 
6 | Cl.O=C(c1ccc(-c2ccc(Cl)cc2)o1)N(Cc1ccccn1)c1ccc(N2CCNCC2)cc1 [ONC0002178, mk2in1 hydrochloride] | 65.24 | 
7 | CC(=O)OCC1=C(C(=O)O)N2C(=O)[C@@H](NC(=O)CSC(=NC(C)C)NC(C)C)[C@H]2SC1 [ONC0003427, cefathiamidine] | 77.15 | 
8 | CC(Nc1ncnc2nc[nH]c12)c1cc2ccc(F)cc2nc1-c1ccccn1 (stereo not shown) [ONC0004426, amg319] | 156.7 | 
9 | CC(C)NCC(O)c1ccc([N+](=O)[O-])cc1 (stereo not shown) [ONC0002319, nifenalol] | 49.56 | 
10 | O=C1c2c(O)cccc2[C@H]([C@@H]2O[C@H](CO)[C@@H](O)[C@H](O)[C@H]2O)c2cc(CO)cc(O)c21 [ONC0002367, aloin] | 94.66 | 
11 | COc1ccc(CCCOC(Cn2ccnc2)c2ccc(OC)cc2)cc1 (stereo not shown) [ONC0000065, skf96365] | 143.6 | 
12 | COc1cc(-c2ccc(/N=N/c3ccc4c(S(=O)(=O)O)cc(S(=O)(=O)O)c(N)c4c3O)c(OC)c2)ccc1/N=N/c1ccc2c(S(=O)(=O)O)cc(S(=O)(=O)O)c(N)c2c1O [ONC0002750, chicagoskyblue6b] | 94.85 | 
13 | Clc1ccccc1C(c1ccccc1)(c1ccccc1)n1ccnc1 [Clotrimazole] | 2.944 | 
14 | Cc1ccc(Cl)c(OCC(O)CNC(C)C)c1 (stereo not shown) [ONC0003711, 12chloro5methylphenoxy3isopropylamino2propanol] | 103 | 
15 | C[C@@H](c1nc(-c2ccc(C#N)cc2)cs1)[C@](O)(Cn1cncn1)c1cc(F)ccc1F [Isavuconazole] | 3.591 | 
16 | C=C(NNC(=S)NNC(=S)Nc1ccccc1Cl)c1ccccn1 [ONC0001982, n2chlorophenyl22e212pyridinylethylidenehydrazinocarbothioylhydrazinecarbothioamide] | 78.69 | 
17 | CO[C@H]1/C=C/O[C@@]2(C)Oc3c(C)c(O)c4c(O)c(c(/C=N/N5CCN(C6CCCC6)CC5)c(O)c4c3C2=O)NC(=O)/C(C)=C\C=C\[C@H](C)[C@H](O)[C@@H](C)[C@@H](O)[C@@H](C)[C@H](OC(C)=O)[C@@H]1C [ONC0002002, rifapentine] | 77.39 | 
18 | NC(=O)[C@H]1CCS[C@@H]2C[C@]3(CCCN3C(=O)Cc3ccc(NC(=O)COc4ccc(Cl)cc4Cl)cc3)C(=O)N12 [ONC0001082, st 2825] | 47.43 | 
19 | CS(=O)(=O)c1ccc(-c2cnc(N)c(C(=O)Nc3ccccc3)n2)cc1 [ONC0004547, ve821] | 76.73 | 
20 | CCC(=O)OCC(=O)C1(OC(=O)CC)[C@H](C)C[C@H]2C3[C@H](Cl)CC4=CC(=O)C=C[C@]4(C)[C@H]3[C@@H](O)C[C@@]21C (stereo partly drawn) [ONC0002939, alclometasonedipropionate] | 82.49 | 
21 | C/C(=N\NC(=S)N1CCC1)c1ccccn1 [nsc319726] | 6.057 | 
22 | O=C(O)Cc1ccc(-c2ccccc2)cc1 [ONC0005558, felbinac] | 137.1 | 
23 | Cc1cc(-c2ccc(/N=N/c3ccc4c(S(=O)(=O)O)cc(S(=O)(=O)O)c(N)c4c3O)c(C)c2)ccc1/N=N/c1ccc2c(S(=O)(=O)O)cc(S(=O)(=O)O)c(N)c2c1O [ONC0003296, evans blue] | 49.05 | 
24 | O=C1c2cccnc2OC[C@@H]2CCCN12 [ONC0001148, org26576] | 83.51 | 
25 | COc1cc2c(Nc3ccc(NC(=O)c4ccccc4)cc3)ncnc2cc1OCCCN1CCOCC1 [ONC0003607, zm447439] | 145.2 | 
26 | COc1ccc(-c2cnc3c(-c4cccc5ncccc45)cnn3c2)cc1 [ONC0002277, chr6494] |  | 84.04
27 | O=S(=O)(NCCCCCCc1ccccc1)c1cccc2c(Cl)cccc12 [ONC0002705, sc9] | 87.04 | 
28 | CCNCCS(=O)(=O)NC[C@@]1(c2ccccc2)SC(NC(=O)C(C)(C)C)=NN1C(=O)C(C)(C)C [ONC0000804, litronesib] | 77.28 | 

Row | Compound | % viability [%] | % viability [1] [%]
29 | CC[C@@]1(O)C(=O)OCc2c1cc1n(c2=O)Cc2cc3c(N)cccc3nc2-1 [ONC0005467, 9aminocamptothecin] | 102.4 | 
30 | Oc1cccc(Nc2ccc(Nc3cccc(O)c3)nn2)c1 [ONC0002962, 363hydroxyphenylaminopyridazin3ylaminophenol] | 67.52 | 
31 | CN(C)[C@@H]1C(=O)C(C(N)=O)C(=O)[C@@]2(O)C(=O)C3C(=O)c4c(O)cccc4[C@@](C)(O)[C@H]3C[C@@H]12 (stereo partly shown) [ONC0000563, tetracycline hydrochloride] | 113.1 | 
32 | NC(N)=NCCC[C@H](N)C(=O)NCC(=O)N[C@@H](CC(=O)O)C(=O)N[C@@H](CO)C(=O)O [ONC0002282, argglyaspser] | 101.1 | 
33 | Cc1cc(C)c(NC(=O)N(Cc2ccc3c(c2)Cc2ccccc2-3)C2CCCCCC2)c(C)c1 [ONC0000194, ym750] | 45.17 | 
34 | CCNCC(O)c1cccc(O)c1 (stereo not shown) [ONC0003685] | 42.26 | 
35 | N[C@@H](CC(=O)N1CCn2c(nnc2C(F)(F)F)C1)Cc1cc(F)c(F)cc1F [ONC0004045, sitagliptin phosphate] | 93.31 | 
36 | CCCN1CCC[C@H](c2cccc(O)c2)C1 [ONC0002744, r33hydroxyphenylnpropylpiperidine hydrochloride] | 58.06 | 
37 | CC(C)(C)c1cc(C=C(C#N)C#N)cc(Br)c1O [ONC0004740, ag1024] | 105.8 | 
38 | Nc1ccc(O)c(C(=O)O)c1 [ONC0002803, mesalamine lialda] | 82.25 | 
39 | Cc1ccc(NC(=O)c2ccc(CN3CCC(N(C)C)C3)c(C(F)(F)F)c2)cc1Nc1ncc(-c2cncnc2)cn1 (stereo not shown) [ONC0004625, bafetinib inno406] | 85.25 | 
40 | C[C@H](Nc1ncnc2[nH]cnc12)c1cc2cccc(Cl)c2c(=O)n1-c1ccccc1 [ONC0004561, duvelisib ipi145 ink1197] | 69.33 | 
41 | Clc1ccc(CSC(Cn2ccnc2)c2ccc(Cl)cc2Cl)cc1 (stereo not shown) [ONC0000678, sulconazole nitrate] | 120.3 | 
42 | N[C@@H](CC(=O)NO)C(=O)O [ONC0005577, lasparaginenhydroxy] | 46.79 | 
43 | CC1(C)S[C@@H]2C(N3C(=O)[C@@H](c4ccccc4)NC3(C)C)C(=O)N2[C@H]1C(=O)O (stereo partly shown) [ONC0000520, hetacillin potassium] | 62.89 | 
44 | N=C(N)c1cc2ccc(OC(=O)c3cccs3)cc2s1 [ONC0004238, bcx 1470 methanesulfonate] | 62.8 | 
45 | Cc1nnc(C(C)C)n1[C@@H]1C[C@H]2CC[C@@H](C1)N2CC[C@H](NC(=O)C1CCC(F)(F)CC1)c1ccccc1 [ONC0004641, maraviroc] | 78.39 | 
46 | CSCC[C@H](N)C(=O)O [ONC0005517, lmethionine] |  | 102.8
47 | CCOc1cccc(NC(=O)c2ccc(N3CCCC3)c(C(F)(F)F)c2)c1 [ONC0001854, epptb] | 85.67 | 
48 | CSc1ccc([C@H]2CN3CCC[C@H]3c3ccccc32)cc1 [ONC0000925, mcn5652] | 74.54 | 
49 | CO[C@H]1/C=C/O[C@@]2(C)Oc3c(C)c(O)c4c(O)c(c(/C=N/N5CCN(C)CC5)c(O)c4c3C2=O)NC(=O)/C(C)=C\C=C\[C@H](C)[C@H](O)[C@@H](C)[C@@H](O)[C@@H](C)[C@H](OC(C)=O)[C@@H]1C [ONC0003357, rifampin] | 107.5 | 
50 | CS(=O)(=O)c1ccc(C2=C(c3ccccc3)C(=O)OC2)cc1 [ONC0001095, rofecoxib] | 82.56 | 
51 | CC[C@@]1(C2O[C@@H](C3O[C@@](O)(CO)[C@H](C)C[C@@H]3C)C[C@@H]2C)CC[C@H]([C@]2(C)CC[C@]3(C[C@H](O)[C@@H](C)[C@@H]([C@@H](C)[C@@H](OC)[C@H](C)C(=O)O)O3)O2)O1 (stereo partly shown) [ONC0004087, monensin sodium] | 133.1 | 
52 | Clc1ccc(C(Cn2ccnc2)OCc2ccc(Sc3ccccc3)cc2)c(Cl)c1 (stereo not shown) [ONC0004926, fenticonazole nitrate] | 131.8 | 
53 | O=C(O[C@@H]1C[C@@H]2C[C@@H]3C[C@H](C1)N2CC3=O)c1c[nH]c2ccccc12 [ONC0005492, dolasetron] | 77.8 | 
54 | Nc1ccc(C(=O)O)c(O)c1 [ONC0003334, aminosalicylate sodium] | 35.29 | 
55 | O=C(Nc1c[nH]nc1-c1nc2cc(CN3CCOCC3)ccc2[nH]1)NC1CC1 [ONC0004692, at9283] | 87.23 | 
